# Source: PubChem BioAssay (National Center for Advancing Translational Sciences (NCATS))
# D2 antagonist = HTS Assay for Allosteric Antagonists of the Human D2 Dopamine Receptor: Primary Screen for Antagonists. D(2) dopamine receptor (Homo sapiens), P14416. HEK293 TREx D2 cells, calcium flux, dopamine EC80. inhibition, % at 10 µM. hit rate 2% among 340,000; in the data active means inhibition above about 30%; inactive means below that, where a call was filed; further: 0% is about no effect
# Target sequence (P14416 whole entry, looked up): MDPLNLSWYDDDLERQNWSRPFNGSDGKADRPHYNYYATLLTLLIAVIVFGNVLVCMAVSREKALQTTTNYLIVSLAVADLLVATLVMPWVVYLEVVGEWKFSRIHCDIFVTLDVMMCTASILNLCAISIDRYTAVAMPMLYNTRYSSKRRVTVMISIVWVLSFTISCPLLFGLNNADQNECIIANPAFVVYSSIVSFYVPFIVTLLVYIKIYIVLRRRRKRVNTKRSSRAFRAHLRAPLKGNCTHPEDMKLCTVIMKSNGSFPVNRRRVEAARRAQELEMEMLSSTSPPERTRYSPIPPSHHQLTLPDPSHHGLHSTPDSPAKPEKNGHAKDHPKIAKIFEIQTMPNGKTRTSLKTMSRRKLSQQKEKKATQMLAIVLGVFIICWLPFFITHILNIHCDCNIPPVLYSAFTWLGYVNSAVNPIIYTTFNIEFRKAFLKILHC
#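 Tetracycline-induced HEK293 T-REx cells expressing D2 force-coupled to calcium signalling were dye-loaded, exposed to compound for 180 s, then challenged with an EC80 of dopamine; calcium flux was followed kinetically for a further 180 s.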
# D2 PAM-1 = Beta-Arrestin HTS for Positive Allosteric Modulators of the Human D2 Dopamine Receptor: Potentiators; D(2) dopamine receptor (Homo sapiens), P14416; DiscoveRx D2 beta-arrestin cells, luminescence, 90 min; 100% = 57 uM dopamine signal; potentiation, % (concentration not given with the values); hit rate 0.23% among 360,000; AID 624464, 2012; in the data active means potentiation above about 50%; inconclusive means mostly about 30% to 49%
#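 D2 cells co-treated with compound plus 50 nM dopamine (EC20) for 90 min at 37 deg C to detect potentiation. Beta-arrestin recruitment was read as enzyme-fragment luminescence after 1 h at ambient temperature. Full response was set by 57 uM dopamine.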
# D2 ag-1 = HTS Assay for Allosteric Agonists of the Human D2 Dopamine Receptor: Primary Screen for Agonists; D(2) dopamine receptor (Homo sapiens), P14416; HEK293 T-REx D2 cells, calcium flux agonist mode; activation, % at 2 µM; hit rate 0.53% among 340,000; AID 485358, 2010;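 active means activation over 3 SD above normal in the single-dose calcium agonist read, cut at about 30% in these data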; further: 0% is about no effect
#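 In this primary screen, compounds producing a positive calcium signal within 180 s of addition to tetracycline-induced, force-coupled HEK293 Trex D2 cells are flagged; cells are dye-loaded with a no-wash calcium kit beforehand.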
# D2 PAM-2 = HTS Assay for Positive Allosteric Modulators of the Human D2 Dopamine Receptor: Primary Screen for Potentiators | D(2) dopamine receptor (Homo sapiens), P14416 | HEK293 T-REx D2, calcium flux, EC20 dopamine potentiation | potentiation, % at 10 µM | hit rate 0.34% among 340,000;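 active means potentiation over 3 SD above the plate norm, cut at about 30% in these data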; further: 0% is about no effect
#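 Potentiation of an EC20 dopamine calcium response measured kinetically over 180 s, after a preceding 180 s compound-only read flagging agonists. Cells: inducible Hek293 Trex D2 line, 4000/well, cultured overnight at 30 C before dye loading.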
# D2 ag-2 = Beta-Arrestin HTS for Positive Allosteric Modulators of the Human D2 Dopamine Receptor: Agonists. DiscoveRx PathHunter D2 beta-arrestin, luminescence, 90 min; 100% = 57 uM dopamine signal. AID 624465, 2012. D(2) dopamine receptor (Homo sapiens), P14416. hit rate 0.084% among 360,000. activation, % (concentration not given with the values); in the data active means activation above about 40%; inconclusive means between about 15% and that limit
#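 DiscoveRx PathHunter D2 beta-arrestin cells (2,100/well) attached overnight, then compound-stimulated 90 min at 37 C in HBSS/10 mM HEPES/0.1% Tween-20 buffer; beta-galactosidase complementation read by luminescence after 1 h at ambient temperature. Dopamine 57 uM final (EC100) as control.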
# * marks the source's active call; other numbers are inactive results; ? = inconclusive; . = no result given. Only some compounds are listed: those with a hit (about 2.4% of all), similar ones and a draw of the others.
SMILES,D2 antagonist,D2 PAM-1,D2 ag-1,D2 PAM-2,D2 ag-2
CC(=O)c1cc(-c2ccccc2)n(CC(=O)NCCc2ccc(C)cc2)c1C,.,.,0.2,0.9,.
Cc1cccc(OCC(=O)Nc2nnc(S(=O)(=O)N3CCc4ccccc43)s2)c1,.,.,-0.5,5.5,.
COc1cc(C2=NOC(C(=O)Nc3ccc4c(c3)OCO4)C2)cc(OC)c1OC (configuration not stated),-2.8,4.9,-1.1,10.6,-0.1
Cc1ccc(OCC(=O)N(Cc2ccco2)Cc2ccc(C)o2)cc1,.,.,-1.1,-7.7,.
Cc1noc(Cn2c(=O)c3ccccc3n(CC(=O)Nc3ccc(F)cc3F)c2=O)n1,.,.,0.0,-6.5,.
Cn1c(=O)c2c(nc(NCC3CCCO3)n2Cc2ccccc2)n(C)c1=O (configuration not stated),12.5,-12.2,0.1,40.3*,0.3
COc1cc(C(=S)N2CCOCC2)ccc1OC(=O)c1ccc([N+](=O)[O-])cc1[N+](=O)[O-],5.5,60.7*,0.5,-2.3,59.2*
CCCCn1ccc(O)c(Cc2ccc(F)cc2)c1=O,0.4,-38.8,-0.6,0.0,-3.3
O=c1c(O)c(-c2cccs2)oc2ccc(Cl)cc12,51.4*,1.3,93.1*,-24.4,0.9
Cc1cccc(CCN2C(Nc3ccccc3)=NC[C@@H]2CC(C)C)c1,69.9*,-16.3,59.5*,-25.4,-2.3
CSc1ccc(CCNC(=O)c2ccc(-n3c(C)cc4c3CCC(C)C4)cc2)cc1 (configuration not stated),.,.,-0.4,7.9,.
COC(=O)[C@H](C)NC(=O)NC1CCN(Cc2ccccc2)CC1,50.4*,-20.1,0.1,-11.4,-1.8
COc1ccc(Nc2nc3ccccc3nc2NS(=O)(=O)c2ccc(Cl)cc2)cc1OC,.,.,4.9,-4.1,.
O=[N+]([O-])c1ccc(S(=O)(=O)NCCN2CCOCC2)cc1,4.8,4.7,0.5,49.0*,2.5
Cc1ccc(S(=O)(=O)CC(=O)Nc2ncc([N+](=O)[O-])s2)cc1,-15.3,-12.2,-2.6,4.1,-5.7
CCCN(CCC)CCNC(=O)C1CCN(c2nc3ccc(CC)cc3s2)CC1,.,.,.,-6.4,.
CCc1ccc(-n2c(=O)c3c4c(sc3n(Cc3ccccc3C#N)c2=O)CCCC4)cc1,.,.,-0.5,0.7,.
CCCCn1c(S(=O)(=O)O)nc2ccccc21,33.1*,2.1,-1.5,-4.0,5.4
COC(=O)c1cc(C(=O)Nc2ccc(S(=O)(=O)NC(C)(C)C)cc2)cc([N+](=O)[O-])c1,-12.8,7.4,1.5,-2.4,4.6
NC(=O)C[n+]1cccc(CNC(=O)c2ccc(OC(F)F)cc2)c1,31.7*,0.6,2.0,0.7,-3.8
C=CCN(CC=C)CCOc1ccc(C)cc1[N+](=O)[O-],38.3*,-6.1,-1.0,-22.7,0.9
Cc1ccccc1OCC(O)CN1CCN(CC(O)COc2ccccc2C)CC1 (configuration not stated),61.6*,-26.7,0.9,-30.4,-3.2
Cc1c(C(=O)N2CCC(c3nc4ccccc4s3)CC2)oc2ccc(Cl)cc12,.,.,1.4,-3.3,.
CC1=NN(c2ccccc2)C(c2ccco2)C1 (configuration not stated),.,-6.1,.,.,-5.9
CCCCNC(=O)[C@@](CC)(ONc1ccccc1C(F)(F)F)c1cccc2ccccc12,6.2,-13.6,0.4,-1.5,-4.9
SMILES,D2 antagonist,D2 PAM-1,D2 ag-1,D2 PAM-2,D2 ag-2
COc1ccc(CCn2c(C3CCCCC3)nc3c(c(=O)c4ccccc4n3C)c2=O)cc1,18.2,-8.1,9.7,-7.1,-3.7
Cc1ccc(NC(=O)C2CCCN(c3ncnc4c3nc3n4CCCCC3)C2)cc1Cl (configuration not stated),33.1*,-15.4,-0.4,-9.2,-2.5
Cc1cc(-c2onc3ccc(Cl)cc23)ccc1O,1.1,96.6*,-2.2,0.5,?
Cc1occc1C(=O)Nc1c(F)cc(F)cc1Br,34.0*,-8.8,-0.1,-12.3,3.5
CCN(CC)c1ccc(NC2=C(Cl)C(=O)c3ccccc3C2=O)cc1,13.1,59.5*,0.3,1.4,10.2
COc1cccc(C2=NOC(C(=O)Nc3ccc4c(c3)OCO4)C2)c1OC (configuration not stated),59.8*,-15.6,0.1,-24.9,0.8
COc1ccc(C2C(=O)N(C3CCCCCC3)CC(=O)N2Cc2ccc(C)cc2)cc1OC (configuration not stated),.,.,0.1,2.3,.
OC(COc1ccccc1)CN1CCN(c2ccccc2)CC1 (configuration not stated),.,-43.0,.,.,1.7
CN1CCN(CCC=C2c3ccccc3Sc3ccc(S(=O)(=O)N(C)C)cc32)CC1,77.4*,-2.8,0.8,-17.2,1.2
CC1(C)CSC(=NCc2ccccc2)N1C(=O)c1cccc([N+](=O)[O-])c1,54.1*,-1.1,83.2*,-24.2,-6.5
O=C(CCN1CCCO1)N1CCCC(N2CCN(c3ccccc3F)CC2)C1 (configuration not stated),6.6,-10.5,-2.3,-6.1,-0.7
COc1ccc(/C=C2\CCCC3C2=NN(C(=O)CSc2ncn[nH]2)C3c2ccc(OC)cc2)cc1 (configuration not stated),4.5,-8.5,-0.3,-16.4,6.1
CC(=O)N1c2ccc(S(=O)(=O)N3CCC(C(=O)Nc4cccc(Cl)c4)CC3)cc2CC1C (configuration not stated),41.2*,-0.8,0.0,-2.5,-1.5
CCCSCCCNC(=O)c1cc2c(s1)CS(=O)(=O)C2,-4.6,5.4,-0.2,0.1,-0.7
CCC(=O)Nc1ccc2c(c1)nc(CCN1CCC(C)CC1)n2C,14.1,-13.0,0.1,-1.2,-3.5
O=CC1=C(N2CCOCC2)/C(=C\c2ccccc2)CC1,6.5,-2.6,0.3,32.6*,-3.2
COc1cccc(-c2ccc(-c3noc(-c4ccccc4F)n3)c(OC)n2)c1,39.8*,-13.5,1.2,-22.5,-2.9
C=CCNc1nc(N2CCOCC2)nc(N2CCOCC2)n1,31.2*,0.5,-0.7,-14.2,0.2
COC(=O)C(N)Cc1ccc(Cl)cc1 (configuration not stated),-8.3,-2.0,-1.0,13.2,-6.0
O=c1[nH]c(N/N=C/c2ccccc2Br)nnc1-c1ccccc1,25.3,-4.6,-1.7,-4.2,4.5
OC1(c2ccc(Cl)cc2)CCN(Cc2cn[nH]c2-c2ccccc2)CC1,84.0*,-13.9,0.4,-22.3,2.9
O=C(CN(Cc1cccs1)C(=O)CNS(=O)(=O)c1ccc(F)cc1)NCC1CCCO1 (configuration not stated),0.4,-18.6,0.0,2.8,-6.7
COc1cc2[nH]c(C(=O)NCC3CCCO3)cc2c(OC)c1OC (configuration not stated),55.3*,-23.6,0.0,-24.4,-1.4
